# Laboratory results reported in PMC11066047.
# How the values were obtained:
# [1] = target: Eukaryotic translation initiation factor 3 subunit A (UniProt P38249); assay: cross-link between two proteins; cross-linking mass spectrometry
# [2] = target: Histone H3 (UniProt P61830); assay: as above
# [3] = target: Nucleolar complex protein 14 (UniProt Q99207); assay: cross-link between two proteins
# [4] = target: Something about silencing protein 10 (UniProt Q12136); assay: cross-link between two proteins
# [5] = target: Small ribosomal subunit protein bS1m (UniProt Q02950); assay: cross-link between two proteins; cross-linking mass spectrometry
# [6] = target: Small ribosomal subunit protein uS8m (UniProt Q03799); assay: as above
# Eukaryotic translation initiation factor 3 subunit A, sequence (P38249 whole entry): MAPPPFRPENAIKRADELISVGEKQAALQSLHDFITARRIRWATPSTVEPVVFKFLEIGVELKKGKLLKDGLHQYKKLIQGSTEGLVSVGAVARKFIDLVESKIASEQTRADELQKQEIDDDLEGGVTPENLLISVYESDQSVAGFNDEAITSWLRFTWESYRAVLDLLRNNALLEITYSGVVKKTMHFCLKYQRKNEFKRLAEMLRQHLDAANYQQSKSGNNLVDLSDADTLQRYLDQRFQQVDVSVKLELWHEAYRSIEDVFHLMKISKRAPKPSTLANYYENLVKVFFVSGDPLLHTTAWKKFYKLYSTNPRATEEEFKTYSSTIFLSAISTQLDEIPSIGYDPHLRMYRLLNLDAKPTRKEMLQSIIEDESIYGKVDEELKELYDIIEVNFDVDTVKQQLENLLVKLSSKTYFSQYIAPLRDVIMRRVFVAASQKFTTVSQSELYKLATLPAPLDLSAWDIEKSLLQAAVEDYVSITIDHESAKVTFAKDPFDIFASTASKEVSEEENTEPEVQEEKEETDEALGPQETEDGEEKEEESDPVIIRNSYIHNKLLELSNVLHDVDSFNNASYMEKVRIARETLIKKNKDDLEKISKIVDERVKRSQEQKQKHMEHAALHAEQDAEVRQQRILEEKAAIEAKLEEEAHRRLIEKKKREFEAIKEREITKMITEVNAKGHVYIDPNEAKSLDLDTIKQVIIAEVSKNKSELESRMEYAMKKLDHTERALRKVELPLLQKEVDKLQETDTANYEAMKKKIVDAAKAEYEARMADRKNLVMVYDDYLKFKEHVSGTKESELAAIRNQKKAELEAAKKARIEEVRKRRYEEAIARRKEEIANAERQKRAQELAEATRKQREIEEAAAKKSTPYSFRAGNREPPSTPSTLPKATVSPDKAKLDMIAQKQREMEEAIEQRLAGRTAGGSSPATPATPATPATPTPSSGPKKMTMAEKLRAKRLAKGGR
substance,measurement,setting,value
"Eukaryotic translation initiation factor 3 subunit B, P06103",listed as a hit,[1],yes
"Histone H4, P02309",listed as a hit,[2],yes
"Ribosomal RNA small subunit methyltransferase NEP1, Q06287",listed as a hit,[3],yes
same,listed as a hit,[4],yes
"Small ribosomal subunit protein bS18m, P40033",listed as a hit,[5],yes
"Small ribosomal subunit protein mS23, P40496",listed as a hit,[6],yes
